Experimental data published in the supplement of paper PMC7669877.
± gives the uncertainty stated by the source.

Tested on: Candidatus Liberibacter solanacearum in potato hairy roots
Assay: relative CLso titer (% of untreated control); higher = less inhibition of bacterial titer
Settings: 10 µM; 72 h
Experimental: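 Primary screen of ~220 Spectrum collection (MicroSource) compounds at 10 µM (0.1% DMSO) on Candidatus Liberibacter solanacearum-infected potato hairy roots in multi-well plates (Gamborg B-5 medium, vacuum infiltrated, 21 °C, dark, 72 h). CLso titer was measured by qPCR of 16S rDNA normalised to potato RPL2 (2^-ddCq), pairwise-standardised against untreated controls, averaged over two biological replicates and expressed as % of untreated.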

Question: Which “relative CLso titer” value does the source give for `O=C(O)CN(CCN(CC(=O)O)CC(=O)O)CC(=O)O` here?
Answer: Its value is 228 ± 120%.

Question: `CC(C)(Oc1ccc(CCNC(=O)c2ccc(Cl)cc2)cc1)C(=O)O` was tested. Which “relative CLso titer” value did it give?
Answer: Its value is 153 ± 64%.

Question: With `CC[C@H]1OC(=O)[C@H](C)[C@@H](O[C@H]2C[C@@](C)(OC)[C@@H](O)[C@H](C)O2)[C@H](C)[C@@H](O[C@@H]2O[C@H](C)C[C@H](N(C)C)[C@H]2O)[C@](C)(O)C[C@@H](C)C(=O)[C@H](C)[C@@H](O)[C@]1(C)O` as the molecule, how does the “relative CLso titer” value read?
Answer: Its value is 197 ± 120%.

Question: With `CN(C)[C@@H]1C(O)=C(C(N)=O)C(=O)[C@@]2(O)C(O)=C3C(=O)c4c(O)ccc(Cl)c4[C@@H](O)[C@H]3C[C@@H]12` as the molecule, how does the “relative CLso titer” value read?
Answer: Its value is 173 ± 42%.

Question: With `CCN(CC)CCNC(=O)COc1ccc(OC)cc1` as the molecule, how does the “relative CLso titer” value read?
Answer: Its value is 93.2 ± 2.3%.

Question: `O=C(O)CCC(=O)Nc1ccc(S(=O)(=O)Nc2nccs2)cc1` was tested. Which “relative CLso titer” value did it give?
Answer: The value was 100 ± 28%.

Question: `CCN(CC)C(=S)SSC(=S)N(CC)CC` was tested. Which “relative CLso titer” value did it give?
Answer: The value was 82.7 ± 6%.

Question: With `Nc1cccc2c1CN(C1CCC(=O)NC1=O)C2=O` (stereo not given) as the molecule, how does the “relative CLso titer” value read?
Answer: The value was 143 ± 43%.

Question: How did the “relative CLso titer” value turn out when `COc1ccc(C[C@H](N)C(=O)N[C@H]2[C@@H](O)[C@H](n3cnc4c(N(C)C)ncnc43)O[C@@H]2CO)cc1` was run?
Answer: The value was 91.8 ± 5.9%.

Question: For `O=C(O)c1cc(=O)c2c(OCC(O)COc3cccc4oc(C(=O)O)cc(=O)c34)cccc2o1`, which “relative CLso titer” value is on record?
Answer: The value was 58 ± 9.1%.

Question: With `CN(C)/N=N/c1[nH]cnc1C(N)=O` as the molecule, how does the “relative CLso titer” value read?
Answer: The value was 84.5 ± 19%.

Question: `CC(=O)OCC(=O)[C@@]1(O)CC[C@H]2[C@@H]3CCC4=CC(=O)CC[C@]4(C)[C@H]3C(=O)C[C@@]21C` was tested. Which “relative CLso titer” value did it give?
Answer: Its value is 27.6 ± 3%.

Question: `O=C(O)c1cc(-c2ccc(F)cc2F)ccc1O` was tested. Which “relative CLso titer” value did it give?
Answer: The value was 115 ± 58%.

Question: With `CC(C)CCCC(C)N` (stereo not given) as the molecule, how does the “relative CLso titer” value read?
Answer: Its value is 93.3 ± 14%.

Question: How did the “relative CLso titer” value turn out when `COC(=O)C1=C(C)NC(C)=C(C(=O)OCCN(C)Cc2ccccc2)C1c1cccc([N+](=O)[O-])c1` (stereo not given) was run?
Answer: The value was 121 ± 15%.

Question: Which “relative CLso titer” value does the source give for `CN(C)CCOC(c1ccccc1)c1ccccc1` here?
Answer: Its value is 55.8 ± 26%.

Question: With `O=C(O)Cc1ccccc1Nc1c(Cl)cccc1Cl` as the molecule, how does the “relative CLso titer” value read?
Answer: The value was 151 ± 55%.

Question: For `CCCC(C(=O)OCCN(CC)CC)(c1ccccc1)c1ccccc1`, which “relative CLso titer” value is on record?
Answer: Its value is 112 ± 16%.

Question: How did the “relative CLso titer” value turn out when `COc1cccc2c1C(=O)c1c(O)c3c(c(O)c1C2=O)C[C@@](O)(C(C)=O)C[C@@H]3O[C@H]1C[C@H](N)[C@H](O)[C@H](C)O1` was run?
Answer: Its value is 202 ± 6.5%.

Question: How did the “relative CLso titer” value turn out when `O=C(N[C@H](CO)[C@H](O)c1ccc([N+](=O)[O-])cc1)C(Cl)Cl` was run?
Answer: The value was 57.2 ± 12%.

Question: Which “relative CLso titer” value does the source give for `Nc1ccc(S(=O)(=O)c2ccc(N)cc2)cc1` here?
Answer: Its value is 94.3 ± 19%.

Question: With `COc1ccc(C(=O)c2ccccc2O)c(O)c1` as the molecule, how does the “relative CLso titer” value read?
Answer: Its value is 86.9 ± 3.5%.

Question: How did the “relative CLso titer” value turn out when `O=C(O)c1ccccc1C(=O)Nc1ccc(S(=O)(=O)Nc2nccs2)cc1` was run?
Answer: The value was 102 ± 3.3%.

Question: `CC(=O)Oc1cc2c(s1)CCN(C(C(=O)C1CC1)c1ccccc1F)C2` (stereo not given) was tested. Which “relative CLso titer” value did it give?
Answer: The value was 55.4 ± 2.9%.

Question: `CCN(CC)CCOc1ccc(C(=C(Cl)c2ccccc2)c2ccccc2)cc1` was tested. Which “relative CLso titer” value did it give?
Answer: The value was 42.7 ± 2.2%.

Question: How did the “relative CLso titer” value turn out when `CC(C)NCC(O)COc1ccc(CC(N)=O)cc1` (stereo not given) was run?
Answer: Its value is 106 ± 58%.

Question: How did the “relative CLso titer” value turn out when `CC12CC3CC(C)(C1)CC(N)(C3)C2` was run?
Answer: Its value is 63.3 ± 31%.

Question: For `CN(C)c1cnccn1`, which “relative CLso titer” value is on record?
Answer: Its value is 120 ± 27%.

Question: How did the “relative CLso titer” value turn out when `O=C1c2cccc(O)c2C(=O)c2c(O)cccc21` was run?
Answer: The value was 82.5 ± 46%.

Question: With `CCCCOc1ccc(C(=O)CCN2CCCCC2)cc1` as the molecule, how does the “relative CLso titer” value read?
Answer: Its value is 156 ± 14%.

Question: With `CC/C(=C(/CC)c1ccc(O)cc1)c1ccc(O)cc1` as the molecule, how does the “relative CLso titer” value read?
Answer: Its value is 94.4 ± 41%.

Question: Which “relative CLso titer” value does the source give for `NCCc1ccc(O)c(O)c1` here?
Answer: Its value is 117 ± 26%.

Question: Which “relative CLso titer” value does the source give for `C[C@H]1O[C@H](O[C@H]2[C@H](O)[C@@H](O)[C@@H](O[C@H]3[C@H](O)[C@@H](O)C(O)O[C@@H]3CO)O[C@@H]2CO)[C@H](O)[C@@H](O)[C@@H]1N[C@H]1C=C(CO)[C@@H](O)[C@H](O)[C@H]1O` (stereo not given in full) here?
Answer: The value was 135 ± 70%.

Question: Which “relative CLso titer” value does the source give for `Cc1cc(O)cc(C)c1Cl` here?
Answer: The value was 30.8 ± 2.8%.

Question: Which “relative CLso titer” value does the source give for `CCN(CC)C(=O)N1CCN(C)CC1` here?
Answer: Its value is 106 ± 9.8%.

Question: How did the “relative CLso titer” value turn out when `CN(C)CCOC(=O)C(c1ccccc1)C1(O)CCCC1` (stereo not given) was run?
Answer: Its value is 23.4 ± 4.1%.

Question: For `C[C@]12CCC(=O)C=C1CC[C@@H]1[C@@H]2[C@@H](O)C[C@@]2(C)[C@H]1CC[C@]2(O)C(=O)CO`, which “relative CLso titer” value is on record?
Answer: Its value is 94.9 ± 25%.

Question: How did the “relative CLso titer” value turn out when `Nc1ccc(S(=O)(=O)Nc2cnc3ccccc3n2)cc1` was run?
Answer: Its value is 80.23 ± 0.64%.

Question: Which “relative CLso titer” value does the source give for `CNC[C@H](O)c1ccc(O)c(O)c1` here?
Answer: The value was 173 ± 86%.

Question: With `CO/N=C(\C(=O)N[C@@H]1C(=O)N2C(C(=O)O)=C(COC(N)=O)CS[C@H]12)c1ccco1` as the molecule, how does the “relative CLso titer” value read?
Answer: The value was 149 ± 29%.
